This is an account of results in PubChem BioAssay (NCATS).

Assay [1] in a line: AP1 Signaling Pathway (AID 357; active = well fitted curve in either direction with a large enough effect, not every such curve was filed as active;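 also: ME-180 reporter cells stimulated with EGF at its EC50 level; % is scaled to controls: 0 for no effect and ±100 for the full control effect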). Particulars: ME-180 AP-1-bla reporter, EGF-induced, beta-lactamase ratio, 5 h; at 7.69 µM (top of the series) unless noted. A digest of the protocol:
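Titration-series screen for positive or negative modulators of EC50 EGF-induced signaling in ME-180 cells carrying an AP-1-driven beta-lactamase reporter. After 5 hours at 37 degrees Celsius, CCF4 460nm/530nm emission ratio gave %Activity; AC50 values derived.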

Assay [2] deals with Cytochrome P450 1A2 (Homo sapiens) (UniProt P05177). Description: p450-cyp1a2 (AID 410; calls by dose curve; also: potency is read from the fitted curve at half-maximal effect;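 as to activity change, negative = inhibition: -100% = full effect of reference inhibitor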). A digest of the protocol: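 20nM CYP1A2 with 100uM Luciferin-ME (at Km) in 100mM KPO4; compound preincubated 10 min, NADPH regeneration added, 60 min at room temperature. Luciferin quantified by luminescence after detection reagent; normalized to 57 uM furafylline.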
Assay [3] in a line: NFAT Signaling Pathway (AID 444; active = well fitted curve in either direction with a large enough effect, not every such curve was filed as active;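 also: carbachol stimulus at about its EC50 of 1 µM final; % is scaled to controls: 0 for no effect and ±100 for the full control effect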). Particulars: Jurkat NFAT-bla M1, carbachol, beta-lactamase ratio, 5 h; at 7.69 µM (top of the series) unless noted. In a few lines: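 Jurkat cells carrying an NFAT-driven β-lactamase reporter and co-transfected muscarinic M1 receptor were treated with compound plus carbachol (1 uM final, an EC50 level) for 5 h at 37 °C. CCF4 loading followed for 1 h at RT; 460/530 nm ratio gave %activity.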

Assay [4] in a line: Stat Signaling Pathway (AID 446; active = well fitted curve in either direction with a large enough effect, not every such curve was filed as active;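 also: ME-180 cervical cancer cells given 40 pM IL-6 alongside compound; SIE-controlled beta-lactamase reporter measured as 460/530 nm FRET emission ratio; % is scaled to controls: 0 for no effect and ±100 for the full control effect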). Particulars: ME-180 SIE beta-lactamase reporter, IL-6 stimulated, 5 h; at 7.69 µM (top of the series) unless noted. In a few lines:
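ME-180 SIE-bla cells; overnight plating; cpd + IL-6 40 pM, 5 h, 37 C; LiveBLAzer 2.5 h RT; 460/530 nm emission ratio. Normalized to 300 pM IL-6 and 125 nM JAK inhibitor controls.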

In assay [5] the target is Glucocorticoid receptor (Homo sapiens) (UniProt P04150). As to the kind of experiment: GR-GFP Redistribution (AID 450;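 active = compounds whose dose series gives a full or clear partial fitted curve of increased nuclear translocation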; also: potency is read from the fitted curve at half-maximal effect). To be noted: U2OS GR-GFP nuclear translocation, laser cytometry, 2 h.
Assay [6] has the same target. As to the kind of experiment: GR-EFC Redistribution (AID 451; calls by dose curve; also: potency is read from the fitted curve at half-maximal effect). To be noted: CHO-K1 GR-EFC translocation, beta-gal luminescence, 2 h. In a few lines: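 CHO-K1 cells stably expressing nuclear-localized β-gal enzyme acceptor and GR fused C-terminally to the enzyme donor fragment; ligand-driven nuclear translocation restores β-gal by complementation. Compounds titrated up to 46 uM final, 2 h at 37 °C; luminescence read.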

Assay [7] deals with Mitogen-activated protein kinase 10 (Mus musculus) (UniProt Q61831). As to the kind of experiment: JNK3 AlphaScreen Assay (AID 530; active = well fitted curve in either direction with a large enough effect, not every such curve was filed as active;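 also: kinase came from lysate of stimulated human HepG2 cells; signal reports phosphorylation of biotinylated GST-cJun 1-79 at Ser73 with 10 µM ATP; % is scaled to controls: 0 for no effect and ±100 for the full control effect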). A digest of the protocol: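 Inhibitors reduce antibody binding to phosphorylated biotin-cJun, lowering AlphaScreen luminescence. Lysates from HepG2 cells pre-activated by IL-1beta plus TNF-alpha supplied JNK3; compounds were titrated.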
The target of assay [8] is 3',5'-cyclic-AMP phosphodiesterase 4B (Homo sapiens) (UniProt Q07343). As to the kind of experiment: qHTS Assay for Inhibitors of PDE-IV (AID 607; active = well fitted activation curve with a large enough effect in the main read-out, with a control signal flat, not every such curve was filed as active; also: % of control where 0% means no effect). In a few lines: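 ACTOne HEK293 cells carry a modified cAMP-gated CNG channel and express endogenous PDE4; plated 1000 cells/well, compounds up to 22.9 uM final. Membrane-potential dye fluorescence (ex 535/em 590) was read; parental cells received 10 uM forskolin + 100 uM RO 20-1724.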

Assay [9] has as its target Cytochrome P450 3A4 (Homo sapiens) (UniProt P08684). Description: qHTS Assay for Activators of Cytochrome P450 3A4 (AID 885). Also: nearly all actives have a fitted effect of over 65% in size. A digest of the protocol: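 20nM CYP3A4 + 25uM Luciferin-PPXE (=KM), 200mM KPO4; cpd 10 min RT; NADPH regen, 60 min RT; stop w/ detection buffer, 20 min; luminescence. Normalized to 57 uM ketoconazole.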
Assay [10] concerns the target Cytochrome P450 2C19 (Homo sapiens) (UniProt P33261). Description: qHTS Assay for Inhibitors and Substrates of Cytochrome P450 2C19 (AID 899). Also: % is scaled to controls: 0 for no effect and ±100 for the full control effect; nearly all actives have a fitted effect of over 60% in size. A digest of the protocol:
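Human CYP2C19 (5nM) with Luciferin-H EGE at 10uM (its KM) in 50mM KPO4 was preincubated with compound for 10 min at 37C. NADPH regeneration started a 60 min 37C reaction. Luciferin was read by luminescence, normalized to 57uM ketoconazole.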

Assay [11] is described as follows: qHTS Assay for Lipid Storage Modulators (AID 1519; calls by dose curve). To be noted: Drosophila S3 cells, BODIPY lipid droplet/cell ratio, laser cytometry, cells loaded with oleic acid; for activity change, negative = inhibition: at 57.5 µM (top of the series). In a few lines:
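Cells seeded at 5,000 per well were treated with compounds over a concentration series and loaded with oleic acid (400 uM, as added). Lipid droplet fluorescence (488 nm excitation, 500-530 nm channel) was read by laser-scanning cytometry and normalized to 20 uM Triacsin C.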

The target of assay [12] is Dual specificity protein kinase CLK4 (Homo sapiens) (UniProt Q9HAZ1). As to the kind of experiment: qHTS Assay for Inhibitors of CDC-like Kinase 4 (Kinase-Glo Assay) (AID 1770). Also: nearly all actives have a fitted effect of over 65% in size. Also: potency is read from the fitted curve at half-maximal effect. In a few lines:
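Luminescent ATP-depletion read-out (Kinase-Glo) after 4.5 h room-temperature reaction of Clk4 (25 nM final) with RS peptide (100 uM) and ATP (1 uM), pH 7.5 Tris buffer with MgCl2 and DTT.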

The target is the same in assay [13]. Description: qHTS Assay for Inhibitors of CDC-like Kinase 4 (ADP-Glo Assay) (AID 1771). Also: nearly all actives have a fitted effect of over 70% in size. Also: potency is read from the fitted curve at half-maximal effect. A digest of the protocol: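 25 nM Clk4 with 100 uM RS repeat peptide and 1 uM ATP (final) in buffer with 2 mM MgCl2, 0.5 mM EGTA, 2.5 mM DTT, 0.01% Triton X-100; 1 h at room temperature; ADP-Glo luminescence for ADP formed.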
Assay [14] has the same target. Description: qHTS Assay for Inhibitors of CDC-like Kinase 4 (ADP-FP Assay) (AID 1795). Also: nearly all actives have a fitted effect of over 60% in size. Also: potency is read from the fitted curve at half-maximal effect. A digest of the protocol:
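Kinase activity was measured as ADP production using Transcreener orange tracer (4 nM) and ADP antibody (1 ug/mL) fluorescence polarization, with ADP calculated from a calibration curve. The 1 h reaction contained 6.25 nM Clk4, 1 uM ATP and 100 uM RS peptide at pH 7.5 with Mg2+.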

For assay [15], the target named is Ubiquitin carboxyl-terminal hydrolase 1 (Homo sapiens) (UniProt O94782). Description: Inhibitors of USP1/UAF1: Pilot qHTS (AID 504865).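 Also: rhodamine fluorescence freed from ubiquitin-rhodamine substrate followed over time; top concentration of the series differs between compounds; % is scaled to controls: 0 for no effect and ±100 for the full control effect; nearly all actives have a fitted effect of over 35% in size.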 In a few lines:
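Deubiquitinase activity followed as kinetic rhodamine fluorescence release from 150 nM Ub-Rho. 1 nM USP1/UAF1 with compound, after 15 min room-temperature preincubation, in HEPES pH 7.8 buffer containing TCEP, EDTA, BSA and Tween-20.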

A short description of assay [16]: Primary qHTS for small molecule stabilizers of the endoplasmic reticulum resident proteome: Secreted ER Calcium Modulated Protein (SERCaMP) assay (AID 1508630). Also: % is scaled to controls: 0 for no effect and ±100 for the full control effect. In a few lines:
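GLuc-SERCaMP-expressing SH-SY5Y cells, pretreated 16 h with compound, are challenged with thapsigargin to empty ER calcium stores; after 4 h, coelenterazine is added directly to the medium and luminescence is imaged.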

Assay [17] has as its target Lysosomal acid glucosylceramidase (Homo sapiens) (UniProt P04062). As to the kind of experiment: Glucocerebrosidase-p2 (AID 348; in the data active = potency below about 10 µM; also: potency is read from the fitted curve at half-maximal effect). To be noted: purified GBA, blue fluorogenic substrate, 40 min. A digest of the protocol: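 Compounds titrated from 0.6 nM upwards against 0.2 nM enzyme in pH 5.9 citric acid/KH2PO4, taurocholate, tween-20; blue fluorogenic substrate 80 uM, 40 min room temperature, stopped and read Ex 365/Em 440 for AC50.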

Assay [18] is described as follows: qHTS Assay for Identification of Small Molecule Agonists for Hypoxia Response Element Signaling Pathway (AID 914; active = well fitted activation curve with a large enough effect in the signal ratio, with a control signal flat, not every such curve was filed as active; the % refers to the signal ratio; also: potency is read from the fitted curve at half-maximal effect). To be noted: ME-180 (cervical carcinoma) HRE-bla reporter, beta-lactamase ratio, CoCl2, 17 h; activation: stronger effect = higher value. A digest of the protocol:
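In Opti-MEM containing 0.5% dialyzed FBS and 10 mM HEPES, ME-180 HRE-bla cells received a compound titration and EC50 CoCl2. They were incubated 17 hours, then CCF4-loaded 2.5 hours at room temperature before ratio reading.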

The target of assay [19] is Cytochrome P450 3A4 (Homo sapiens) (UniProt P08684). Description: qHTS Assay for Inhibitors and Substrates of Cytochrome P450 3A4 (AID 884). Also: potency is read from the fitted curve at half-maximal effect; nearly all actives have a fitted effect of over 50% in size. In a few lines: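 20 nM human CYP3A4 with 25 uM Luciferin-PPXE (at KM) in 200 mM KPO4, preincubated 10 min with compound; NADPH regeneration started a 60 min RT reaction. Luciferin detected by luminescence, normalized to 57 uM ketoconazole as full inhibition.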

Where [20] appears, read: measured here: cell count channel max response.
[21] abbreviates: measured here: lipid channel max response.

Records with an inconclusive call do not appear. Calls of active or inactive are those of the source. Unless noted, calls follow the shape of the dose curve; as a rule, active = well fitted curve in the direction sought with a large enough effect; inconclusive = small, poorly fitted or top-dose-only effect, or another doubt; inactive = no such curve, though single readings can be large; an effect the other way counts as inactive or inconclusive.

Dual specificity protein kinase CLK4 (Homo sapiens), sequence (Q9HAZ1 whole entry, looked up): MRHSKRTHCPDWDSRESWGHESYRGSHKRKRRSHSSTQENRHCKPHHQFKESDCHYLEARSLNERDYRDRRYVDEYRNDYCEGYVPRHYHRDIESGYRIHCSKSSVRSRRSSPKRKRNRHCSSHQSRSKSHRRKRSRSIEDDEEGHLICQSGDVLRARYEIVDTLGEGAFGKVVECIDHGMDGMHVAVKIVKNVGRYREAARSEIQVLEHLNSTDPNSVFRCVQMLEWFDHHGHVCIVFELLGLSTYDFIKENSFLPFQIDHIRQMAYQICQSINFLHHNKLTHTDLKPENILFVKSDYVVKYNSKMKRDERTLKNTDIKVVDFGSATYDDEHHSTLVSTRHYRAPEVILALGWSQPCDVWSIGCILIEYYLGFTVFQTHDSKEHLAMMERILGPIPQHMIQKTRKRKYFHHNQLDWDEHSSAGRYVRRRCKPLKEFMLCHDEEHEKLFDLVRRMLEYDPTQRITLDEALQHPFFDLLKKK
Ubiquitin carboxyl-terminal hydrolase 1 (Homo sapiens), sequence (O94782 whole entry, looked up): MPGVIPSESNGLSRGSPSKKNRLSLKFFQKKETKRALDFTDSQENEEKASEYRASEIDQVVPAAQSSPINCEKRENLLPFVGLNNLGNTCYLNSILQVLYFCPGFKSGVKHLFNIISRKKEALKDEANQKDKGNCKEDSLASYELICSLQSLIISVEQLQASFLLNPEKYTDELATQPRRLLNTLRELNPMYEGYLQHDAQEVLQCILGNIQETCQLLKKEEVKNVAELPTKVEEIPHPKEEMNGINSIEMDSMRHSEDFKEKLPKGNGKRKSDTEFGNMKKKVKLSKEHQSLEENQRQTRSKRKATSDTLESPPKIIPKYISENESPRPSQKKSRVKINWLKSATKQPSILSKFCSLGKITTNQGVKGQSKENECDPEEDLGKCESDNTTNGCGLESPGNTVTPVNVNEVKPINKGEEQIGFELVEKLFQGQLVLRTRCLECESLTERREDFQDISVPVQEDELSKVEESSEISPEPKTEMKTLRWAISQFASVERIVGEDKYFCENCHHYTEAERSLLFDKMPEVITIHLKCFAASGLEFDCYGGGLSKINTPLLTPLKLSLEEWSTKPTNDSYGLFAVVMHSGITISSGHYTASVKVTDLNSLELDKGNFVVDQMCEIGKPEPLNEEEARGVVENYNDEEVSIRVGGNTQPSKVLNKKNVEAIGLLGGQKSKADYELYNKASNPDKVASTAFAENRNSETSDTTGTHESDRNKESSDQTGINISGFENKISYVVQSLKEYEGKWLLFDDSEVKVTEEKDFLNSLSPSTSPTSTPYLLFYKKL
Cytochrome P450 1A2 (Homo sapiens), sequence (P05177 whole entry, looked up): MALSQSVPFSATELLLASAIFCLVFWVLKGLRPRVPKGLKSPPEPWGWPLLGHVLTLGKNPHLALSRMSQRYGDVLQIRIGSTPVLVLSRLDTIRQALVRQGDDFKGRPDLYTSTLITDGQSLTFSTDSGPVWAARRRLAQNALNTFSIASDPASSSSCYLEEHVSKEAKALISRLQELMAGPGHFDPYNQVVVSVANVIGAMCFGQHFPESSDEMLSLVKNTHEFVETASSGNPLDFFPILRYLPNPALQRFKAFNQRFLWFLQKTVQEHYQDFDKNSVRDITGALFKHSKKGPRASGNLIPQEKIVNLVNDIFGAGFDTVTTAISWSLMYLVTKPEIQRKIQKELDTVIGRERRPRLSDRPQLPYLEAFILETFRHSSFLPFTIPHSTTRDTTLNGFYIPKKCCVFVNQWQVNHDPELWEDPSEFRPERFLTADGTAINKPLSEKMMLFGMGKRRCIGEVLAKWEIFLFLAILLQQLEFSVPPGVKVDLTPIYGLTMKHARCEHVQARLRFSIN
3',5'-cyclic-AMP phosphodiesterase 4B (Homo sapiens), sequence (Q07343 whole entry, looked up): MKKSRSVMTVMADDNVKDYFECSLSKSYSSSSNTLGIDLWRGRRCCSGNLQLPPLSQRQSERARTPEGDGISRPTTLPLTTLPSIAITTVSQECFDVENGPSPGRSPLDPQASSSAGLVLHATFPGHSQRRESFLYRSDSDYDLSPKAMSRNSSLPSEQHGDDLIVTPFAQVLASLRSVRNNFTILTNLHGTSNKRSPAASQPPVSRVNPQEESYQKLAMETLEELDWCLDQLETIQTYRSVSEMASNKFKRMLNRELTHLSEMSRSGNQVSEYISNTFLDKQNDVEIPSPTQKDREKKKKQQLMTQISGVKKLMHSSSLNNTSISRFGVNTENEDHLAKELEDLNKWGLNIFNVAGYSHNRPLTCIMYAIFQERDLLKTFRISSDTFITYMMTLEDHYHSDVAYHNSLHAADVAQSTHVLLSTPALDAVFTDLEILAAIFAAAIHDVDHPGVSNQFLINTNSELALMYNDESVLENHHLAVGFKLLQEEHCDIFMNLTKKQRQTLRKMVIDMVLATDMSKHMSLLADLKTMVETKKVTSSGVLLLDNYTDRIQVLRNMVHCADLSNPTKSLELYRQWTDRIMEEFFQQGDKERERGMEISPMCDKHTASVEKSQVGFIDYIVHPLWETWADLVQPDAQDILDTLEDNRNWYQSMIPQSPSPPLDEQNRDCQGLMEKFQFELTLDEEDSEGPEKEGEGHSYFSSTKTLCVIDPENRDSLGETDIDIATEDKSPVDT
Cytochrome P450 3A4 (Homo sapiens), sequence (P08684 whole entry, looked up): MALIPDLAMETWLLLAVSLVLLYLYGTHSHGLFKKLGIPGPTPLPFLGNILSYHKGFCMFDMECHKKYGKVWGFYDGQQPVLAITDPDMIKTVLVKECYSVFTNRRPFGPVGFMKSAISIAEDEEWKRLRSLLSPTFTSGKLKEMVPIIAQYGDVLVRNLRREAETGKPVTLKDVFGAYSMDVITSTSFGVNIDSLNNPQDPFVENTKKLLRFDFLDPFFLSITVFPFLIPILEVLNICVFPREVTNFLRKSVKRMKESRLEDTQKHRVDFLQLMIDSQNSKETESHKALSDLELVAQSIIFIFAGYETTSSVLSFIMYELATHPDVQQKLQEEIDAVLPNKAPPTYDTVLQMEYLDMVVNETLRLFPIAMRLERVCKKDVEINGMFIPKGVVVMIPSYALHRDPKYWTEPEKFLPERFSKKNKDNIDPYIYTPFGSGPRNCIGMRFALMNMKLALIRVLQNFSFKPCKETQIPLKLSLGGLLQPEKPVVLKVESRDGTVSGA
Glucocorticoid receptor (Homo sapiens), sequence (P04150 whole entry, looked up, the tested form may be a part): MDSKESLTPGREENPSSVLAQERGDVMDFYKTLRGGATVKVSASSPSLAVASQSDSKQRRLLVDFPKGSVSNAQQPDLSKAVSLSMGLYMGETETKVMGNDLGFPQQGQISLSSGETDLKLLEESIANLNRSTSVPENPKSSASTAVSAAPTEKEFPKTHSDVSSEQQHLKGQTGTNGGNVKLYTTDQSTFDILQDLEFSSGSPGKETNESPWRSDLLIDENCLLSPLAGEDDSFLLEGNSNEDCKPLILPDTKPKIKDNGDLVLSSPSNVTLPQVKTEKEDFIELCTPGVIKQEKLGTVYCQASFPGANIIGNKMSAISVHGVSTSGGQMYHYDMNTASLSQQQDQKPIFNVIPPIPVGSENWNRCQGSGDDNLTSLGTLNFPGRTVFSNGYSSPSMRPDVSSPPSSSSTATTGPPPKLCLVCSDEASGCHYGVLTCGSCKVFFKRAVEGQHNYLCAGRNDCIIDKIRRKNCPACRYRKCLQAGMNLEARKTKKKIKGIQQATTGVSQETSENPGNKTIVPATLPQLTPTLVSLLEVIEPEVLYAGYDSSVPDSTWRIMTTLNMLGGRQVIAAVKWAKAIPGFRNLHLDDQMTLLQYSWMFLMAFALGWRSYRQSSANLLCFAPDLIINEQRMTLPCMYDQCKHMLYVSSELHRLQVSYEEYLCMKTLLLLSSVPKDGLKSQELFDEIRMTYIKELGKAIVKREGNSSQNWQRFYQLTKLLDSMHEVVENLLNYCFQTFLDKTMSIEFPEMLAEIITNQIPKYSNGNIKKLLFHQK
Lysosomal acid glucosylceramidase (Homo sapiens), sequence (P04062 whole entry, looked up): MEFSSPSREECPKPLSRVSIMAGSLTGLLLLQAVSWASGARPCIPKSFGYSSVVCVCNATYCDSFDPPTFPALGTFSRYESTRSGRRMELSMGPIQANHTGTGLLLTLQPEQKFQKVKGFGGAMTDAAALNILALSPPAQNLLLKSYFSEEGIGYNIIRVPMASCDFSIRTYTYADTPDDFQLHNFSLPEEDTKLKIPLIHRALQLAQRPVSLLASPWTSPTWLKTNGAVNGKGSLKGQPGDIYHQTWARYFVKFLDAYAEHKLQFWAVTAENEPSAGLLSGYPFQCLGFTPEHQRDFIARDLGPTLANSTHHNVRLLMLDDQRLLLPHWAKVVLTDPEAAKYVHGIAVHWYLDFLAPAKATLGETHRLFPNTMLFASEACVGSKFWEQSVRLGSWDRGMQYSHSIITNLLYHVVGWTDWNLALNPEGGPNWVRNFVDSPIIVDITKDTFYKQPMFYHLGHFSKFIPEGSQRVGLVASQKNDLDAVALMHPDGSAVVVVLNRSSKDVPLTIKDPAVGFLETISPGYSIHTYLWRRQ
Cytochrome P450 2C19 (Homo sapiens), sequence (P33261 whole entry, looked up): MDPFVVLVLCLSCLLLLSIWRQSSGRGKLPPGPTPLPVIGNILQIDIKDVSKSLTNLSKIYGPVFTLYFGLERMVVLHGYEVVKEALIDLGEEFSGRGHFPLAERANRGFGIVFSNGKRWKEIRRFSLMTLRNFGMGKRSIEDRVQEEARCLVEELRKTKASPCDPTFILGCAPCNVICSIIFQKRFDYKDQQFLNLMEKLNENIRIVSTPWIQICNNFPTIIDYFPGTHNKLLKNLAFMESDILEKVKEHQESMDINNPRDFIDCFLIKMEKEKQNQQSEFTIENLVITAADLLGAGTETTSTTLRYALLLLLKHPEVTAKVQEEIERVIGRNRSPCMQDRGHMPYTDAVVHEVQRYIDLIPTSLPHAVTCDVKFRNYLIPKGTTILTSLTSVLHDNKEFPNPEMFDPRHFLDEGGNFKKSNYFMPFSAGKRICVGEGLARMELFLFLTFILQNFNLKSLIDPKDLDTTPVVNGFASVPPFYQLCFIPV

As for `CS(=O)(=O)Nc1cccc(-c2ccc3ncnc(NC4CC4)c3c2)c1`, the results for the activity change, negative = inhibition in [1], in assay [3] and in [11] were -14.5% (inactive), -15.5% (inactive) and -3.87% (inactive), respectively. Besides, the Potency in assay [2] was 0.631 µM (active); in assay [5] it was > 46 µM (inactive); in assay [6], > 46 µM (inactive); in [12], 6.31 µM (active); in assay [13], 5.01 µM (active); in [14], 4.47 µM (active). Also, the activity, negative = inhibition in assay [4] is -20.6% (inactive). Further, in [7], the result was inactive. The Potency entry in [8], in assay [9], in [10], in assay [15] and in assay [16] was “inactive” throughout. Besides, the values for the max response in assay [11] (setting [20]) and in assay [11] (setting [21]) were -8.29% and -10.1%, respectively.

As for `CN1CCN(c2ncc3nc(-c4cc(F)cc(F)c4)c(=O)n(CCc4ccccc4)c3n2)CC1`, the Potency in assay [17] is > 11.4 µM (inactive); in assay [5] it was > 9.22 µM (inactive); in assay [6], > 46 µM (inactive); in [18], 3.16 µM (active). Besides, the Potency entry in assay [2], in [8], in [9], in assay [12], in [13] and in [14] was “inactive” in each case. For the same compound, the Potency result in assay [15] and in assay [16] was “inactive” throughout. Further, in [7], the outcome was inactive. For the same compound, in [11], the activity change, negative = inhibition was -3.87% (inactive). In addition, the max response in assay [11] (setting [20]) worked out at 10.6%; in assay [11] (setting [21]), 3.66%.

As to `O=c1c(-c2ccc(Cl)cc2)nc2cnc(N3CCNCC3)nc2n1Cc1cccs1`, the Potency in assay [17] was > 11.4 µM (inactive); in [2], 12.6 µM (active); in assay [5], > 9.22 µM (inactive); in assay [6] it was > 46 µM (inactive); in [19] it was 5.01 µM (active). For the same compound, the Potency entry in assay [8], in assay [9], in assay [12], in assay [13], in [14] and in assay [16] was “inactive” throughout. Moreover, the activity change, negative = inhibition in assay [11] is 0.33% (inactive). The max response is -11.5% in [11] (setting [20]) and -12.6% in [11] (setting [21]).

In the case of `COc1cccc(-c2ccc3ncnc(NCc4ccccc4)c3c2)c1`, the Potency is > 46 µM (inactive) in [5]; > 46 µM (inactive) in [6]; 2 µM (active) in assay [12]; 2.24 µM (active) in assay [13]; 0.794 µM (active) in [14]. The compound was classed as inactive in assay [7]. In addition, the Potency entry in assay [8], in assay [15] and in assay [16] was “inactive” in each case. Besides, the activity change, negative = inhibition in assay [11] is -5.64% (inactive). Besides, the max response in [11] (setting [20]) is -2.9%; in assay [11] (setting [21]), -10.2%.

Turning to `COc1ccccc1-c1cncnc1NCCNC(C)=O`, the activity change, negative = inhibition is -8.57% (inactive) in [1], 1.19% (inactive) in assay [3] and 0.0705% (inactive) in assay [11]. Besides, the Potency entry in assay [2], in assay [8], in assay [9], in assay [12], in assay [13] and in assay [14] was “inactive” throughout. Besides, the Potency entry in [15] and in assay [16] was “inactive” throughout. The activity, negative = inhibition in [4] is 2.82% (inactive). The figures for the Potency in assay [6] and in [19] were > 46 µM (inactive) and 2 µM (active), respectively. In addition, in assay [7], the compound was called inactive. For the same compound, the max response in [11] (setting [20]) was found to be 19.9%; in assay [11] (setting [21]) it was 19%.

As to `CCNc1ncc2nc(-c3ccccc3)c(=O)n(Cc3cccs3)c2n1`, the Potency in [2] is 0.316 µM (active); in assay [5] it was > 9.22 µM (inactive); in [6], > 46 µM (inactive); in assay [18] it was 3.16 µM (active). The call in assay [7] was inactive. Also, the Potency entry in assay [9], in assay [12], in [13], in [14], in [15] and in assay [16] was “inactive” in each case. Also, the activity change, negative = inhibition in assay [11] was 1.76% (inactive). For the same compound, the results for the max response in assay [11] (setting [20]) and in assay [11] (setting [21]) were 17.2% and 16%, respectively.
